Measured values taken from PubChem BioAssay (NCI).
About 83,000 compounds went through this panel and 20% of them were active in at least one assay; those are over-represented in the sample as a whole.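 Step 1: grow cells in 96-well plates. Step 2: add test compound at a single concentration. Step 3: incubate 48 h. Step 4: record percent growth.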 A number with no mark means an inactive call. The source made the active and inactive calls. The calls were made as follows: active = growth percent below 10; inactive = the rest.

What was measured:
Assay in all cases: NCI-60 one-dose screen, 48 h (100 = growth as untreated, 0 = no growth, -100 = all killed)
Conditions in all cases: 10 µM
SR leukemia = test system: SR leukemia
RPMI-8226 leukemia = test system: RPMI-8226 leukemia
OVCAR-8 ovarian = test system: OVCAR-8 ovarian
OVCAR-5 ovarian = test system: OVCAR-5 ovarian
OVCAR-4 ovarian = test system: OVCAR-4 ovarian
SK-OV-3 ovarian = test system: SK-OV-3 ovarian
IGROV1 ovarian = test system: IGROV1 ovarian
OVCAR-3 ovarian = test system: OVCAR-3 ovarian
HS 578T breast = test system: HS 578T breast
NCI/ADR-RES ovarian = test system: NCI/ADR-RES ovarian

Structure (SMILES) | growth (SR leukemia) | growth (RPMI-8226 leukemia) | growth (OVCAR-8 ovarian) | growth (OVCAR-5 ovarian) | growth (OVCAR-4 ovarian) | growth (SK-OV-3 ovarian) | growth (IGROV1 ovarian) | growth (OVCAR-3 ovarian) | growth (HS 578T breast) | growth (NCI/ADR-RES ovarian)
C/C(=C\c1ccc(O)cc1O)c1ccc2ccc(O)cc2[o+]1 | 20.2% | 65.7% | 9.36% (active) | 192% | 74.4% | 103% | 47.8% | 28.7% | 90.2% | 22.1%
COc1cccc(COc2ccc(/C=C3\Oc4cc(O)ccc4C3=O)cc2)c1 | 21.4% | 32.1% | 23.6% | 77.6% | -9.02% (active) | 77.4% | 53.7% | 24.9% | -7.04% (active) | 24.8%
COc1cnc2c(c1)C(=O)c1c-2n(CCCNC(C)C)c(=O)c2cc(OC)c(OC)cc12 | 2.52% (active) | -14.8% (active) | 37% | 70.8% | 28.2% | 22.1% | 32% | 5.2% (active) | 103% | 29.1%
OCc1[nH]nc2cc(Nc3ncc4ccc(Br)c(OC5CCC(O)CC5)c4n3)ccc12 (stereo not given) | 3.06% (active) | 3.2% (active) | 8.63% (active) | -17.9% (active) | 4.77% (active) | 13.7% | -12.4% (active) | 2.95% (active) | -28.5% (active) | -3.04% (active)
C=C1CCC2C3(C)COC(c4cc(F)cc(F)c4)OC3CCC2(C)C1C/C=C1/C(=O)OCC1O (stereo not given) | 7.75% (active) | 14.1% | -83.1% (active) | -21.3% (active) | -11% (active) | 25% | -49.8% (active) | -76.9% (active) | -24.1% (active) | -11.1% (active)
O=C(N=Nc1c(O)[nH]c2ccc(Br)cc12)c1ccc2nc(-c3ccccc3)[nH]c2c1 | -5.76% (active) | -4.88% (active) | -94.5% (active) | -5.18% (active) | -92.1% (active) | -54.9% (active) | -39% (active) | -69.7% (active) | -25.9% (active) | 76.7%
Clc1ccc2c(N/N=C/c3c[nH]c4ccc(Br)cc34)ccnc2c1 | -45.6% (active) | -42.1% (active) | -64.6% (active) | -66.5% (active) | -78.6% (active) | -84.7% (active) | -41.2% (active) | -82.8% (active) | -58.5% (active) | -77.5% (active)
Cc1ccc(CNC(=O)Cc2ccc3c(c2)CN(C2CCC(=O)NC2=O)C3=O)cc1 (stereo not given) | 38.7% | 30.3% | 1.57% (active) | 29.5% | 0.757% (active) | 18.4% | 2.34% (active) | 6.03% (active) | -15.4% (active) | -8.37% (active)
CN1CCN(Cc2ccc(NC(=O)c3cncc(C#Cc4cnc5ccc(N[C@@H]6CCOC6)nn45)c3)cc2C(F)(F)F)CC1 | -18.5% (active) | -24.1% (active) | -96.2% (active) | -91.6% (active) | -66.3% (active) | -83.1% (active) | -91.6% (active) | -90.3% (active) | -41% (active) | -77.5% (active)
COc1ccc(-c2nc(Nc3ccccc3S(N)(=O)=O)c3ccccc3n2)cc1 | 23% | 14.9% | -27% (active) | 48% | 32.7% | 95.3% | 43.4% | -20.6% (active) | 42.8% | 18%
O=C(CSc1nnc(-c2c[nH]c3ccccc23)n1-c1ccccc1)Nc1ccc(C(=O)/C=C/c2ccccc2Cl)cc1 | 71.6% | 40.3% | 61.7% | 101% | 79.1% | 95.2% | 95.1% | 80.6% | 86.4% | 92.4%
N#Cc1c(NC(=O)c2ccc(C(F)(F)F)cc2)sc2c1CCC(O)=C2 | 8.2% (active) | 9.09% (active) | 28.9% | 82.8% | 41.6% | 17.9% | 38.3% | 18.8% | 12.3% | -33.5% (active)
O=C(NCCCCCCCCCC[P+](c1ccccc1)(c1ccccc1)c1ccccc1)c1ccc(-n2nc(-c3ccccc3O)nc2-c2ccccc2O)cc1 | 1.87% (active) | 1.07% (active) | -22.2% (active) | -94% (active) | -51.8% (active) | -71.5% (active) | -75.7% (active) | -14.1% (active) | -22.1% (active) | 37.4%
Nc1nc2c(F)c(F)c(F)c(F)c2s1 | 86.5% | 108% | 99.7% | 104% | 104% | 99.5% | 101% | 104% | 100% | 104%
COC(=O)C[C@](O)(CCCC(C)(C)O)C(=O)O[C@H]1C(OC)=C[C@@]23CCC(=O)N2CCc2cc4c(cc2[C@@H]13)OCO4 | 80.6% | 106% | 107% | 102% | 90.1% | 103% | 93% | 94.8% | 87.9% | 102%
CN(C(=O)c1ccc(C(C)(C)C)cc1)c1sc2c(c1C#N)CCC(=O)C2 | 13.7% | 9.38% (active) | 5.3% (active) | 8.47% (active) | 1.97% (active) | 101% | -34.4% (active) | -69.7% (active) | 11.8% | -35.1% (active)
CCN1CCN(Cc2ccc(C(=O)Nc3cccc(-c4cn(-c5ccc6oc(=O)ccc6c5)nn4)c3)cc2C(F)(F)F)CC1 | -51.6% (active) | -40.7% (active) | -100% (active) | -100% (active) | -100% (active) | 25.4% | -100% (active) | -100% (active) | -21.6% (active) | -100% (active)
COc1cccc(-c2ccnc(/N=C(\N)Nc3ccc(S(=O)(=O)Nc4nc(C)cc(C)n4)cc3)n2)c1 | 100% | 90.1% | 102% | 107% | 96% | 84% | 83.4% | 99.3% | 86.4% | 103%
O=C1c2ccccc2C(=O)c2c1c(C(=O)c1ccc(Cl)cc1)n1c2ccc2c3ccccc3ccc21 | 104% | 101% | 103% | 115% | 107% | 95% | 105% | 109% | 93.2% | 103%
Cc1ccc(C(=O)N/C(=C2/OCCN2C)[P+](c2ccccc2)(c2ccccc2)c2ccccc2)cc1 | 79.5% | 25.6% | 80.5% | 96.3% | 69.8% | 104% | 69.9% | 54.5% | 79.6% | 101%
N#C/C(=C\c1ccc(N(c2ccccc2)c2ccccc2)cc1)C(N)=O | 69.1% | 19.8% | 75.1% | -60.6% (active) | 4.67% (active) | 56% | -21.2% (active) | 3.69% (active) | 99.2% | 57.4%
COc1cc2c(c(OC)c1OC)C(=O)CC(c1cccc(NC(=O)c3cccc(N)c3)c1)O2 (stereo not given) | 47.7% | 57.4% | 55% | 123% | 64.1% | 107% | 86.7% | 80.9% | 90.3% | 68.2%
O=C(NO)c1ccc(CNC(=O)[C@H]2Cc3c([nH]c4ccccc34)[C@H](c3ccccc3)N2)cc1 | 23.8% | 15.1% | 24.7% | 15.3% | 53.7% | -3.43% (active) | 46.9% | 22.7% | 17.3% | 63%
COc1ccc2c3nc4cc(C)c(C)cc4nc3n(CCN(C)C)c2c1 | 9.88% (active) | 9.26% (active) | -56.4% (active) | 24.5% | -26.1% (active) | -12.8% (active) | -8.59% (active) | -47.1% (active) | 49.1% | 0.91% (active)
COc1ccc(OC)c(/C=N/NC(=O)c2ccc3nc(-c4ccc(Cl)cc4)[nH]c3c2)c1 | 68.6% | 37.7% | 82.8% | 104% | 61.1% | 84.9% | 92.2% | 89.2% | 51.2% | 88.8%
CC(C)C1=C[C@@]23CC[C@@H]4[C@](C)(CCC[C@]4(C)C(=O)NCc4ccccc4)[C@H]2C[C@@H]1[C@H]1C(=O)OC(=O)[C@H]13 | 6.39% (active) | 24.7% | 42.7% | 93.6% | 49.8% | 74.5% | 31.1% | 42% | 44.6% | 37.4%
